Test [1] is described as follows: qHTS assay for small molecule agonists of the p53 signaling pathway (AID 651631; calls by dose curve; also: nearly all actives have a fitted effect of over 15% in size; also: potency is read from the fitted curve at half-maximal effect). The settings on record: HCT-116 p53RE-bla reporter, beta-lactamase FRET ratio, 16 h; series mostly up to 73.3 µM. An outline of the steps:
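Fluorescence intensity from cleaved LiveBLAzer B/G substrate (2 h, room temperature) served as the signal. Beforehand, HCT-116 reporter cells bearing p53 response elements were treated 16 h at 37 °C with DMSO-dissolved compounds.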
(In qHTS, concentration-response curves come from the screen itself.)

Test [2] can be described thus: qHTS assay for small molecule agonists of the p53 signaling pathway - cell viability (AID 651633; calls by dose curve; also: nearly all actives have a fitted effect of over 30% in size; also: potency is read from the fitted curve at half-maximal effect). Particulars: p53RE-bla HCT-116 viability, ATP luminescence, 16 h; series mostly up to 83.3 µM. An outline of the steps:
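p53RE-bla cells, seeded at 4,000 per well and rested 5 h at 37 C/5% CO2, received compounds in DMSO for 16 h at 37 C. CellTiter-Glo was then added, and luminescence was read after 30 min at room temperature to gauge cytotoxicity.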

A short description of test [3]: qHTS assay for small molecules that induce genotoxicity in human embryonic kidney cells expressing luciferase-tagged ATAD5 - cell viability (AID 651634; calls by dose curve; also: nearly all actives have a fitted effect of over 25% in size; also: potency is read from the fitted curve at half-maximal effect). Particulars: HEK293T ATAD5-luc cells viability, CellTiter-Fluor, 15.5 h; series mostly up to 83.3 µM. An outline of the steps: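 Fluorescence from CellTiter-Fluor, reporting protease activity within live cells, served as the viability read-out. HEK293T cells carrying luciferase-tagged ATAD5 had been treated with compound for 15.5 hr at 37C.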

Test [4] in a line: qHTS assay for small molecule disruptors of the mitochondrial membrane potential - cell viability (AID 720634; calls by dose curve; also: nearly all actives have a fitted effect of over 20% in size; also: potency is read from the fitted curve at half-maximal effect). The settings on record: HepG2 viability, ATP luminescence (CellTiter-Glo), 1 h; series mostly up to 83.2 µM. The method, boiled down:
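Cells: HepG2, 2,000/well, attached overnight. Compound 1 hr, 37 C/5% CO2. +m-MPI dye, +CellTiter-Glo 30 min RT. Readout: luminescence (ATP).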

Test [5] is described as follows: qHTS assay to test for compound auto fluorescence at 590 nm (red) in HepG2 cells (AID 720674). The settings on record: HepG2 autofluorescence, red 540/590 nm, 1 h; series mostly up to 91.3 µM. An outline of the steps: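 Compound auto-fluorescence is scored relative to Rose Bengal sodium, measured at 540/590 nm in live HepG2 cultures after 1 hr compound contact (37 C, 5% CO2).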

A short description of test [6]: qHTS assay to test for compound auto fluorescence at 535 nm (green) in HepG2 cells (AID 720675). The settings on record: green autofluorescence 485/535 nm, 1 h; series mostly up to 91.3 µM.
A short description of test [7]: qHTS assay to test for compound auto fluorescence at 590 nm (red) in HEK293 cells (AID 720679). The settings on record: red autofluorescence 540/590 nm; series mostly up to 91.3 µM. An outline of the steps:
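Each well held 2,000 HEK293 cells in medium containing 10% dialyzed FBS. Following 4-5 hr attachment at 37C, 23 nL test compound or DMSO was added; plates sat overnight, and red fluorescence (540/590nm) was recorded.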

Test [8] in a line: qHTS assay for small molecules that induce genotoxicity in human embryonic kidney cells expressing luciferase-tagged ATAD5 (AID 651632). Also: nearly all actives have a fitted effect of over 15% in size. Also: potency is read from the fitted curve at half-maximal effect. The settings on record: HEK293T ATAD5-luciferase induction, 16 h; series mostly up to 83.3 µM. The method, boiled down: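 ATAD5-luc HEK293T, 2,000 cells/well; cpd or DMSO pin-transferred; 16 hr, 37C/5% CO2; Amplite 30 min RT; luminescence.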

A short description of test [9]: qHTS assay for small molecule disruptors of the mitochondrial membrane potential (AID 720635). Also: potency is read from the fitted curve at half-maximal effect. Particulars: HepG2 mitochondrial membrane potential, Mito-MPS dye ratio; series mostly up to 83.2 µM. An outline of the steps: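 HepG2 cells (2,000/well) attached overnight at 37C, then took compound for 1 hr at 37C, 5% CO2. Mito-MPS dye was added for 30 min; fluorescence was read at 490/535 nm (monomers) and 540/590 nm (aggregates).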

Test [10] is described as follows: qHTS assay to test for compound auto fluorescence at 460 nm (blue) in HEK293 cells (AID 720678). Particulars: blue autofluorescence 405/460 nm; series mostly up to 91.3 µM. An outline of the steps: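 Cells were seeded and left to adhere for 4-5 hr at 37C. Compounds were then pin-transferred. After an overnight incubation at 37C under 5% CO2, intrinsic fluorescence at 405/460 nm was measured and referenced to triamterene.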

SMILES strings stand for the structures. Where “and” joins values, the source holds several entries; their conditions need not be identical. Equal entries are not always repeated. Inconclusive results are not listed. Some structures have more than one record in an assay (separate samples or runs), and their calls can disagree. Calls of active or inactive are those of the source. Unless noted, calls follow the shape of the dose curve; as a rule, active = well fitted curve in the direction sought with a large enough effect in the repeat runs; inconclusive = weak or mixed curves; inactive = no such curve, though single readings can be large; an effect the other way counts as inactive or inconclusive.

With `CCOP(=S)(OCC)OP(=S)(OCC)OCC`, the Potency result in test [1], in test [2], in test [3] and in test [4] was “inactive” in each case. Further, the compound was called inactive in test [5], in test [6] and in test [7].

As to `C=C(C)C#N`, the Potency entry in [1], in test [8], in test [2] and in [3] was “inactive” in each case. The call in test [5] and in [6] was inactive.

As to `CCOP(=O)(OCC)OCC`, the Potency entry in test [1], in test [8], in test [2], in test [3], in test [4] and in test [9] was “inactive” in each case. The call in test [5], in test [6] and in test [7] was inactive.

Turning to `COc1ccc(CO)cc1`, the Potency result in test [1], in [2], in test [3], in [4] and in [9] was “inactive” each time. In addition, the compound was called inactive in test [5], in test [6] and in test [7].

As for `O=C1C(Cl)=C(Cl)C(=O)c2ccccc21`, the Potency result in [8] and in [3] was “inactive” each time. Besides, the Potency in test [2] was 6.88 µM (active) and 21.7 µM (active); in test [4], 13.7 µM (active) and 15.4 µM (active); in [9], 3.87 µM (active) and 4.86 µM (active). Moreover, the outcome in test [5] and in test [6] was inactive.

Take `O=C1Nc2ccc(Cl)cc2C(c2ccccc2)=NC1O` (stereo not given): the Potency entry in test [1], in [8], in test [2], in test [3], in test [4] and in [10] was “inactive” in each case. The result in test [5] and in test [6] was inactive.

As to `Clc1cccc(C(Cl)(Cl)Cl)n1`, the Potency result in test [1], in test [8], in test [2], in test [3] and in [4] was “inactive” throughout. In addition, the outcome in [5], in test [6] and in [7] was inactive.

As to `CC1=C(C(=O)Nc2ccccc2)SCCO1`, the Potency entry in [1], in [2], in [3], in [4] and in test [10] was “inactive” throughout. Further, the compound was classed as inactive in [5], in test [6] and in test [7].

Take `CC(C)COC(=O)c1ccccc1C(=O)OCC(C)C`: the Potency result in test [8], in test [2], in [3] and in test [4] was “inactive” throughout. In addition, in [9], the Potency is 68.6 µM (active). Further, the result in test [5] and in test [6] was inactive.

Consider `O=P(OCCCl)(OCCCl)OCCCl`, for which the Potency entry in test [1], in test [8], in test [2], in [3], in test [4] and in [9] was “inactive” in each case. Besides, the result in test [5], in test [6] and in test [7] was inactive.

As for `C=CC(=O)OCC(CC)(COC(=O)C=C)COC(=O)C=C`, the Potency in [8] is 7.04 µM (active); in test [2], 35.3 µM (active); in [3] it was 15.8 µM (active) and 19.3 µM (active); in test [9], 62.8 µM (active). The Potency result in test [4] and in test [10] was “inactive” throughout. Moreover, the result in test [5] and in test [6] was inactive.

Turning to `COP(=S)(OC)Oc1ccc(S(=O)(=O)N(C)C)cc1`, the Potency entry in test [1], in [8], in test [2], in [3], in [4] and in test [10] was “inactive” in each case. Moreover, the call in test [5], in test [6] and in [7] was inactive.

For `S=c1[nH]c2ccccc2[nH]1`, the Potency result in [1], in [2], in test [3], in test [4] and in [9] was “inactive” throughout. The result in test [5] and in [6] was inactive.

Consider `O=C(O)CF`, for which the Potency entry in test [8], in test [2], in test [3], in [4], in [9] and in test [10] was “inactive” each time. Besides, the outcome in test [5] and in test [6] was inactive.

With `ClC(Cl)(Cl)Br`, the Potency entry in test [1], in test [8], in test [2], in test [3], in test [4] and in [9] was “inactive” throughout. The outcome in test [5], in test [6] and in [7] was inactive.

As to `OC(c1ccc(Cl)cc1)(c1cncnc1)c1ccccc1Cl` (stereo not given), the Potency result in [1], in test [8], in test [2] and in [3] was “inactive” in each case. Further, the Potency in test [9] was 49.4 µM (active) and 30.6 µM (active). In addition, the result in [5], in test [6] and in [7] was inactive.

In the case of `CC(O)CN(CC(C)O)CC(C)O` (stereo not given), the Potency result in [1], in [2], in test [3], in test [4] and in test [9] was “inactive” throughout. Further, the result in [5] and in test [6] was inactive.

Take `C[C@]12CC[C@H]3[C@@H](CCC4=CC(=O)CC[C@@H]43)[C@@H]1CC[C@@H]2O`: the Potency entry in [1], in test [8], in [2], in [3], in test [4] and in [9] was “inactive” throughout. Further, the outcome in test [5], in test [6] and in [7] was inactive.

For the compound `COP(=O)(NC(C)=O)SC` (stereo not given), the Potency entry in test [1], in test [8], in [2], in [3] and in [4] was “inactive” in each case. Besides, the compound was classed as inactive in test [5], in test [6] and in test [7].

As to `O=C1CCCO1`, the Potency entry in test [1], in [8], in test [2], in [3], in test [4] and in test [9] was “inactive” in each case. The outcome in [5], in test [6] and in test [7] was inactive.

Turning to `CCCCSP(=O)(SCCCC)SCCCC`, the Potency entry in [1], in [8], in test [2], in [3] and in [10] was “inactive” in each case. In addition, the compound was called inactive in test [5], in test [6] and in test [7].

Take `CCOC(=O)c1ccccc1N`: the Potency result in [8], in test [2], in test [3], in [4], in test [9] and in test [10] was “inactive” throughout. The outcome in [5] and in [6] was inactive.

With `CCNCC`, the Potency result in test [8], in test [2], in test [3], in test [4], in test [9] and in test [10] was “inactive” each time. The outcome in test [5] and in test [6] was inactive.

With `CCC[CH2][Sn]([Cl])([CH2]CCC)[CH2]CCC`, the Potency entry in [8] was “inactive”. Besides, the Potency is 687 nM (active) and 1.22 µM (active) in test [2]; 612 nM (active) and 3.06 µM (active) in test [3]; 1.73 µM (active) and 4.86 µM (active) in test [4]; 61.3 nM (active) and 122 nM (active) in test [9]. The call in test [5] and in test [6] was inactive.

Regarding `CC(C)=CC1C(C(=O)OCc2cccc(Oc3ccccc3)c2)C1(C)C` (stereo not given), the Potency result in [8], in [2], in test [3], in test [4] and in test [9] was “inactive” in each case. Also, the outcome in [5] and in test [6] was inactive.

Turning to `CC(C)Nc1ccc(Nc2ccccc2)cc1`, the Potency in test [1] was 26.6 µM (active) and 68.3 µM (active) and 30.6 µM (active); in test [2], 23.7 µM (active) and inactive; in [9] it was 21.1 µM (active) and 60.9 µM (active) and 61.1 µM (active). Moreover, the Potency entry in test [8], in test [3] and in test [10] was “inactive” each time. Moreover, the outcome in test [5], in test [6] and in test [7] was inactive.

`CCOP(=S)(OCC)SCSC(C)(C)C`: the Potency result in test [1], in [8], in test [2], in test [3], in test [4] and in test [10] was “inactive” in each case. For the same compound, the call in [5], in [6] and in [7] was inactive.

Source of the values: PubChem BioAssay (Tox21).
